Measurements reported in PubChem BioAssay AID686978 (National Center for Advancing Translational Sciences (NCATS), 2013).
“And” between values parts separate entries of the source, which are not always exact repeats. Equal values may be shown once. In all, about 420,000 compounds went through this assay and about 64,000 (15%) were called active. Not shown: some 27% with an inconclusive outcome. Only a sample is shown. A call without a number means that no potency is given here. Unmarked numbers belong to inactive results. The call rests on the fitted dose curve; in most records, active means well fitted inhibition curve with a large enough effect; inconclusive means small, poorly fitted or top-dose-only effect; inactive means flat fitted curve, though single readings scatter.

Test: qHTS for Inhibitors of human tyrosyl-DNA phosphodiesterase 1 (TDP1): qHTS in cells in absence of CPT; further: nearly all actives have a fitted effect of over 55% in size
Conditions: DT40 Tdp1-/- hTDP1 cells, no CPT, ATP luminescence, 48 h; activity change, negative = growth inhibition: at 46.2 µM (top of the series)
Summary of the method: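 Camptothecin absent (DMSO only). Human TDP1-complemented DT40 knockout cells, 400 cells/well, 37 °C for minimum 48 hr; ATP measured via CellTiter-Glo, 30 min dark incubation, luminescence.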
Potency means the concentration at half of the fitted maximal effect.

Row | SMILES | Potency | activity change, negative = growth inhibition
1 | OC(Cc1ccc2ccccc2n1)c1ccc(Cl)c(Cl)c1 (stereo not given) | inactive | 
2 | O=C(CN1CCC(O)(c2cccc(C(F)(F)F)c2)CC1)NCCc1ccccc1 | 11.6 µM (active) | 
3 | Cc1cc(C)cc(OCc2nnc(SCC(=O)Nc3ccccc3)o2)c1 | inactive | 
4 | C/C=C(\C)C(=O)OC1C(OC(=O)C2(C)OC2C)c2cc3ccc(=O)oc3cc2OC1(C)C (stereo not given) |  | -10.9% [at 9.04 µM]
5 | Cc1cc(-c2nnc(SCC(=O)Nc3ccc(F)cc3)n2N)n[nH]1 | inactive | 
6 | O=C(c1cccc(C(=O)N2CCN(c3ccc(F)cc3)CC2)c1)N1CCN(c2ccc(F)cc2)CC1 | 13 µM (active) | 
7 | O=C(O)Cc1csc(NC(=O)CSc2nnnn2-c2ccc(O)cc2)n1 | inactive | 
8 | Cc1cccc(C(=O)O)c1[N+](=O)[O-] | inactive | 
9 | CC1CCCC(NC(=O)CSc2nccn2C)C1C (stereo not given) | inactive | 
10 | O=C(Nc1ccc2c(c1)OCO2)C1CC1(Cl)Cl (stereo not given) | inactive | 
11 | Cn1c(=O)c2c(nc(CN3CCOCC3)n2Cc2ccccc2)n(C)c1=O | inactive | 
12 | O=C(CSc1nnnn1C1CCCC1)N1CCCCC1 | inactive | 
13 | CC1(C(=O)Nc2cccc3cccnc23)CCN1C(=O)CCC1CCCC1 (stereo not given) | 16.4 µM (active) | 
14 | O=C(c1cccc(S(=O)(=O)N2CCCC2)c1)N(Cc1ccco1)C1CCS(=O)(=O)C1 (stereo not given) | inactive | 
15 | Cc1cc(NC(=O)CCS(=O)(=O)c2ccc(F)cc2)no1 | inactive | 
16 | Cc1ccccc1NC(=O)N1CCCC1C(=O)NCc1ccccc1 (stereo not given) | inactive | 
17 | CCC(C)(C)n1nnnc1C(c1ccc(OC)c(OC)c1)N1CCN(C(=O)c2ccco2)CC1 (stereo not given) | inactive | 
18 | O=C(COC(=O)CCC(=O)c1cccs1)NCc1ccco1 | inactive | 
19 | Cc1nn(Cc2ccc(Cl)cc2)c(Cl)c1/C=N/NC(=O)c1cccnc1 | inactive | 
20 | C[C@H](NC(=O)OC(C)(C)C)c1nnc(SCC(=O)Nc2ccc(Br)cc2)o1 | inactive | 
21 | O=C(CCN1C(=O)c2ccccc2C1=O)NCCN1CCOCC1 | inactive | 
22 | CCOC(=O)C1(Cc2ccc(Cl)cc2)CCN(C(=O)C2=NNC(=O)CC2)CC1 | inactive | 

Row | SMILES | Potency | activity change, negative = growth inhibition
23 | CC(C)C[C@H](NC(=O)N1CC(=O)Nc2ccccc21)C(=O)N[C@H](Cc1ccccc1)C(=O)O | inactive | 
24 | Cc1ccc(CNC(=O)CCCNC(=O)c2ccc(Cl)cc2)n1C | inactive | 
25 | COc1cccc(N(CC(=O)N2CCc3ccccc3C2)S(C)(=O)=O)c1 | inactive | 
26 | CC1CC(C)CN(C(=O)C2CC(=O)N(c3ccc(F)cc3)C2)C1 (stereo not given) | inactive | 
27 | CN1C(=O)c2ccc(NC(=O)C3CCCCC3)cc2C1=O | inactive | 
28 | Cc1oc2ncnc(N3CCCCC3)c2c1C(=O)N1CCN(c2cccc(Cl)c2)CC1 | 16.4 µM (active) | 
29 | COc1cccc(NC(=O)N2CCCC2C(=O)NC2CCCCC2)c1 (stereo not given) | inactive | 
30 | COc1cc(NC(=O)c2noc3c2CSc2ccccc2-3)cc(OC)c1OC | 8.2 µM (active) | 
31 | O=[N+]([O-])c1ccccc1S(=O)(=O)Nc1cccc2cccnc12 | 2 µM (active) and 2.59 µM (active) | 
32 | COC(=O)C1CCCCN1C(=O)c1ccc(OC2CCN(C(C)=O)CC2)c(OC)c1 (stereo not given) | inactive | 
33 | O=[N+]([O-])c1ccc(Sc2n[nH]c(-c3ccco3)n2)nc1 | inactive | 
34 | O=C(Cc1ccc(NC(=O)C2CCCN(C(=O)CCc3ccccc3)C2)cc1)Nc1ccc(C(=O)N2CCOCC2)cc1 (stereo not given) | 18.4 µM (active) | 
35 | O=C(NCc1ccccc1Cl)NC(=O)c1csc([N+](=O)[O-])c1 | inactive | 
36 | Cc1cccc(NC(=O)CN2CCN(CC(=O)NCC3(N4CCCCC4)CCCCC3)CC2)c1C | inactive | 
37 | Cc1[nH]c2ccccc2c1C(=O)CN1CC(C)CC(C)C1 (stereo not given) | 8.2 µM (active) | 
38 | CSCCC(NC(=O)c1ccc(=O)n(C)n1)c1nc2ccccc2[nH]1 (stereo not given) | inactive | 
39 | CC(=O)c1ccc(S(=O)(=O)N2CCC(Oc3ccc(-n4cnnn4)cc3)CC2)cc1 | inactive | 
40 | O=C(c1ccncc1)c1ccc([N+](=O)[O-])cc1 | inactive | 
41 | CN(CC(=O)NC(=O)Nc1ccccc1F)Cc1ccccc1 | inactive | 
42 | CC(=O)c1c(C)[nH]c(C(=O)COc2ccc3c(C)cc(=O)oc3c2)c1C | 20.6 µM (active) | 
43 | CCOC(=O)C1=CC[C@@H](c2ccccc2)N(S(=O)(=O)c2ccc(C)cc2)[C@H]1c1ccc(CC)cc1 | 16.4 µM (active) | 
44 | O=C(Nc1ccc2c(c1)OCCO2)C1c2ccccc2OCC(=O)N1Cc1ccccn1 (stereo not given) | inactive | 

Row | SMILES | Potency | activity change, negative = growth inhibition
45 | Cc1ccc(C(=O)Nc2ccc(OCc3cc(=O)n4c5c(sc4n3)CCCC5)cc2)cc1 | inactive | 
46 | O=C(O)CCCC(=O)N1N=C(c2ccco2)CC1c1ccco1 (stereo not given) | inactive | 
47 | Cc1cc(N=CC2=C(O)CCCC2=O)no1 | inactive | 
48 | CCC1Sc2ccc(S(=O)(=O)CCC(=O)NCc3cccs3)cc2NC1=O (stereo not given) | 14.6 µM (active) | 
49 | CCOC(=O)C(C)n1nc(-c2ccccc2)c2ccccc2c1=O (stereo not given) | 14.6 µM (active) | 
50 | CCN(CC)CCN(C(=O)c1ccc(S(=O)(=O)N2CCOCC2)cc1)c1nc2cc3c(cc2s1)OCCO3 | inactive | 
51 | COc1cccc(/C=N/NC(=O)C(=O)N2CCCC2)c1 | inactive | 
52 | O=C(CSc1nnc(-c2ccncc2)o1)Nc1cccc(Cl)c1 | inactive | 
53 | CCOC(=O)c1[nH]cnc1C(=O)NC1CCCCC1 | inactive | 
54 | CC(=O)Cc1nsc(NC(=O)c2csc3c2CCCC3)n1 | inactive | 
55 | CN1CCC(=NNC(=O)CN(c2cccc(Cl)c2)S(C)(=O)=O)CC1 | inactive | 
56 | COc1cccc(C(=O)Nc2ccc(N3CCN(C(=O)c4ccco4)CC3)cc2)c1 | 11.6 µM (active) | 
57 | COc1cc(Br)cc(/C=N/c2ncn[nH]2)c1O | inactive | 
58 | CC(=O)C1C(c2cccc(Oc3ccccc3)c2)NC(=O)NC1(O)C(F)(F)F (stereo not given) | inactive | 
59 | CCOc1cccc2cc(-c3cn4c(n3)sc3cc(C)ccc34)c(=O)oc12 | inactive | 
60 | COc1cc2nc(N3CCCN(C)CC3)nc(NC3CC3)c2cc1OC | 10 µM (active) | 
61 | CCNC(=O)c1ccc(OCC(=O)Nc2ccc(F)cc2)c(OC)c1 | inactive | 
62 | CC1CCC(N2CC(=O)N(CCC3=CCCCC3)C(c3ccc(F)cc3)C2=O)CC1 (stereo not given) | 10.3 µM (active) | 
63 | O=C1OC(Cc2ccccc2)C(c2ccccc2)C1=O (stereo not given) | inactive | 
64 | CCCNC(=O)C1CC(=O)N(c2ccc(OCC(=O)Nc3cccc(C)c3C)cc2)C1 (stereo not given) | inactive | 
65 | Cc1ccc2[nH]c3c(=O)n(Cc4ccccn4)cnc3c2c1 | inactive | 
